Compound activity (PubChem BioAssay)
Pf Dd2 growth: qHTS Primary assay for Inhibitors of Plasmodium falciparum Dd2 growth in vitro | Potency, µM (titrated, usually from 28.9 µM), actives largely listed as inhibitors | actives 4.3% (n = 120,000) | P. falciparum Dd2 growth, SYBR Green, 72 h; active = well fitted inhibition curve with a large enough effect; note: nearly all actives have a fitted effect of over 65% in size
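Infected erythrocytes (Dd2, 0.3% parasitemia, 2.5% hematocrit final) are added to compound in RPMI-1640/Albumax II medium, grown 72 h at 37C in low oxygen, then lysed with saponin/Triton-X containing SYBR Green and read by fluorescence.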
Each line names hits and unclear results; the compound was inactive in the other large screens. The full list was thinned out, with hits kept by preference.

COc1cccc(N2CC(C(=O)NCc3ccc(F)cc3)NC2=O)c1 (stereo not given)	none
COc1ccc(-c2ccc3c(N)c(C(=O)Nc4ccc(C(F)(F)F)cc4)sc3n2)cc1OC	none
CCN(CC)CCCNC(=O)c1nn(C)c2c1CSc1ccccc1-2	Pf Dd2 growth 5.62µM
C[C@@H]1CN(C(=O)CC2CCCC2)C[C@@]1(O)C1CC1	none
CCN(CC)CCOC(=O)c1ccc(NC(=O)c2cc3c(=O)n(CC)c4ccccc4c3s2)cc1	Pf Dd2 growth 0.794µM
COc1cccc(C(=O)N(C)Cc2ccc(-c3ccccc3)cc2)c1	none
CN1C(=O)c2ccccc2Sc2ccc(NC(=O)NCc3ccc(Cl)cc3)cc21	none
CCCN(C)c1nccnc1OC1CCN(C(=O)c2cccc(OC)c2OC)C1 (stereo not given)	none
COC[C@H]1NC(=O)CC[C@H]1C(=O)N1CCCc2ccccc21	none
COc1ccc(NC(=O)CSC2=Nc3ccccc3C3=NC(CCC(=O)NC4CCCCC4)C(=O)N23)cc1 (stereo not given)	none
CCc1c(C)sc2c1CCN(Cc1ccccc1F)C2c1ccccc1 (stereo not given)	Pf Dd2 growth 3.16µM
O=C(c1ccccc1F)N1CCC2(CC1)N=C(c1ccccc1)NO2	none
CC(C)Oc1cccc2c1c(NC(=O)C1CCOCC1)nn2C	none
CC(C)(C)c1coc([C@@H]2COCCN2Cc2cccc(C#N)c2)n1	none
O=C(Cc1ccc2c(c1)OCO2)N[C@@H]1CCOC[C@H]1Oc1ccccn1	none
NCCCCC(=O)N1CCOc2c(O)cc(-c3csc4ccccc34)cc2C1	Pf Dd2 growth 5µM
CCN1CCN(c2cc(C)c3cc(NC(=O)c4cccc(C(F)(F)F)c4)ccc3n2)CC1	Pf Dd2 growth 5.62µM
CCc1ccc(NS(=O)(=O)c2ccc3[nH]c4c(c3c2)CCCCCC4)cc1	none
CN(Cc1ccc(F)cc1)Cc1ccc(-c2ccccc2)cc1	none
CN1CCCCCCN(C(=O)c2ccoc2)[C@H]2CCC[C@H]2C1=O	none
O=C1c2c(nc(COc3ccc4c(c3)OCO4)n2Cc2ccccc2)NCCN1CCOc1ccccc1	none
C=CCN1CC(C(=O)N2CCN(Cc3ccccc3C#N)CC2)CC1=O (stereo not given)	none
COc1cccc(-c2nc(SCc3ccc(C)cc3)n3[nH]c(=O)cc3n2)c1	none
O=C(NC1CCCCCCC1)C1CCN(C(=O)c2ncn3c2COC(c2ccc(Cl)cc2)C3)CC1 (stereo not given)	none
Cc1cnn(C)c1S(=O)(=O)NC1CC(c2cc(N3CCCC3)ncn2)C1 (stereo not given)	none
COc1cccc(-c2nc3cc4c(cc3cc2CN2CCSCC2)OCO4)c1OC	Pf Dd2 growth 11µM
CCOC(=O)c1noc2ncnc(Nc3cccc(C(F)(F)F)c3)c12	none
CC(C)Nc1nc2c(-c3cccc(Br)c3)nnn2c2ccccc12	none
Cn1nccc1CN1CCC2(C1)C(=O)Nc1ccccc12 (stereo not given)	none
COc1ccc(Cl)cc1NC(=O)CCC1CCCN(S(=O)(=O)C2CC2)C1 (stereo not given)	none
COc1ccc(Cl)cc1NC(=O)Cn1cnc2sc(C)c(S(=O)(=O)N3CCN(c4ccccc4OC)CC3)c2c1=O	Pf Dd2 growth 10µM
COCC(=O)N1CCN(C(=O)NC(C)C)C[C@H]1C(=O)N[C@H](Cc1cccnc1)C(=O)OC	none
COc1ccc(-c2cc(C[C@H]3CNCC[C@H]3CC(=O)N3CCN(c4ccccc4OC)CC3)no2)cc1	none
COc1cccc(NC(=O)c2sc3nc(C)c(C(=O)Nc4ccc(C)cc4C)c(-c4ccccc4Cl)c3c2N)c1	Pf Dd2 growth 1µM
O=C1NC2(CCN(CC3CCCC3)CC2)COc2ccccc21	none
CSCC(=O)N[C@H]1CCN2C(=O)c3cc(-c4cccc(C)c4C)ccc3NC(=O)[C@H]12	none
CN(Cc1cccnc1)C1CN(C(=O)c2ccc3ccccc3n2)C1	none
Cc1cc(C)c(CNC(=O)c2cc(-c3ccccc3F)cc3c2OCCN3C)c(=O)[nH]1	Pf Dd2 growth 6.31µM
Cn1ccnc1CN1CCN(CC2(O)CCNC2)CC1 (stereo not given)	none
O=C1[C@@H]2C[C@@H](CN2C(=O)C2CC2)Oc2ccccc2N1Cc1ccc(OC(F)(F)F)cc1	none
Cc1cc(Cl)ccc1-n1nc(C)c([C@@H]2C=C[C@@H](NC(=O)c3ccc(N(C)C)cc3)C2)c1C	Pf Dd2 growth 10µM
CCOc1ncccc1C(=O)N[C@H](c1cncc(OC)c1)C1CC(O)C1 (stereo not given in full)	none
COc1ccc(Cl)cc1NC(=O)N1CCC(CN2CCCCCC2)CC1	none
O=C(Nc1ccc([C@H]2OCC(=O)N(C3CCOCC3)[C@@H]2CO)cc1)C1CCOCC1	none
